# mIDH1 inhibitor: inhibitors of human mutant IDH1 R132H; O75874; Potency, µM (doses to about 76.6 µM), for the others: top-dose activity change, negative = inhibition, hits mostly inhibitors; IDH1-R132H enzyme, NADPH consumption, diaphorase/resazurin fluorescence; 390,000 compounds, 0.093% hits; note: % is set by controls: 0 for no effect and ±100 for the full control effect; nearly all actives have a fitted effect of over 65% in size
#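 IDH1-R132H (0.5 ug/mL) preincubated 30 min with compound, then NADPH (0.016 mM) and alpha-KG (2 mM) added; 80 min at RT, pH 7.5. Remaining NADPH coupled via diaphorase/resazurin to fluorescence (540/590 nm); concentration-response curves normalized to no-enzyme control.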
# NPSR antag: neuropeptide S receptor (human) antagonism, cAMP. 220,000 compounds, 1% hits. Q6W5P4. Potency, µM (series often up to 38.3 µM), without a hit: at the top dose activity change, negative = inhibition, usual class: inhibitors. CHO-NPSR cells, cAMP TR-FRET, antagonist mode. AID 1461; note: % is set by controls: 0 for no effect and ±100 for the full control effect; nearly all actives have a fitted effect of over 50% in size
# Target sequence (Q6W5P4 whole entry, looked up): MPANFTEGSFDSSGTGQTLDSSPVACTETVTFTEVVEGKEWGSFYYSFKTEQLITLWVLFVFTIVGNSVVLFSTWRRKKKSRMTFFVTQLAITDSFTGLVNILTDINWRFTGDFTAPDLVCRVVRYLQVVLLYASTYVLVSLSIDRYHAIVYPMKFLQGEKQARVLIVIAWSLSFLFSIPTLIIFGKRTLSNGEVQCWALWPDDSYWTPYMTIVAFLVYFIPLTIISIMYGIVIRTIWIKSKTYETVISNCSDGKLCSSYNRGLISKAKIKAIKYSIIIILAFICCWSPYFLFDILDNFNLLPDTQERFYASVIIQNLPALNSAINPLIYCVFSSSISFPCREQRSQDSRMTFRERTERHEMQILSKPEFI
# HTT ATP protect: protects HTT-Q103 PC12 cells, measured by ATP. Potency, µM (doses to about 56.4 µM), for the others: cytoprotection (ATP increase), actives largely listed as activators. 230,000 compounds, 0.14% hits. PC12 HTT-Q103 induced, cytoprotection, ATP luminescence, 40 h. AID 1471; note: % of control where 0% means no effect; nearly all actives have a fitted effect of over 45% in size
#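 PC12 cells stably carrying ecdysone-inducible Htt exon 1 (Q103)–GFP were induced with 100 nM tebufenozide (final) alongside library compounds in a dose series. Cytoprotection was scored as retained ATP by ATPlite luminescence.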
# HTT aggregate: mutant huntingtin aggregation inhibition; PC12 HttQ103-GFP aggregates, Acumen cytometry, 40 h; Potency, µM (top dose mostly 46.1 µM), for the others: at the highest dose activity change, negative = inhibition, actives largely listed as inhibitors; 220,000 compounds, 1.1% hits; AID 1688; note: % is set by controls: 0 for no effect and ±100 for the full control effect; nearly all actives have a fitted effect of over 60% in size
#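 Aggregates are detected as GFP objects 1–25 µm with signal 6 STDEV over background in lysates of induced PC12 cells. These carry Huntingtin exon 1 with 103 glutamines fused to GFP under an ecdysone promoter; compounds titrated.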
# A-T KAP1 phos: candidate therapy for ataxia-telangiectasia. F2112 A-T fibroblasts, KAP-1 phosphorylation AlphaLISA; neocarzinostatin DNA damage 30 min before lysis. Potency, µM (series often up to 57.5 µM), inactives show at the highest dose activation, actives largely listed as activators. 320,000 compounds, 0.19% hits; note: % of control where 0% means no effect; nearly all actives have a fitted effect of over 45% in size
#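 hTERT-immortalized A-T patient fibroblasts (F2112), 500 cells/well in OPTI-MEM, 1% FBS, got compounds for 60 min, then NCS for 30 min at 37C. Lysates were then assayed for phospho-KAP-1 by AlphaLISA (anti-pKAP1 donor, anti-KAP1 acceptor beads), 6 hr at 25C.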
# * = called active by the depositor; ? = inconclusive; nt = no result given; [ ] = another dose, or the depositor's remark. Rows were chosen to be rich in hits. Some 1.1% of all compounds tested hit in one or more screens of this group. Calls come from the whole dose curve; as a rule, active = well fitted curve in the direction sought with a large enough effect; inconclusive = small, poorly fitted or top-dose-only effect, or another doubt; inactive = no such curve, though single readings can be large; an effect the other way counts as inactive or inconclusive. Potency is the fitted concentration of half-maximal effect.
SMILES,mIDH1 inhibitor,NPSR antag,HTT ATP protect,HTT aggregate,A-T KAP1 phos
Cc1cc2c(c(=O)o1)C(c1ccc([N+](=O)[O-])o1)C(C#N)=C(N)O2 (configuration not stated),29.4%,-4.0%,7.6%[10 µM],-30.3%[9.22 µM],31.6µM*
CC(C)C(=O)N(c1ccc2oc(=O)sc2c1)S(=O)(=O)c1cccs1,-2.3%,-9.6%[46.1 µM],12.6µM*,nt,-3.8%
CNC(=S)NNC(=O)c1sccc1OCc1ccc(Cl)cc1Cl,0.8%,1.4%[46.1 µM],-12.6%,8.8%,-1.2%
CCOC(=O)C1=C(C)c2ccccc2N(C(=O)OC)C1(C)C(=O)OCC (configuration not stated),-5.1%,nt,-22.9%,nt,34.7%
Clc1ccc(C[n+]2cc(-c3ccccc3)n3c2CCCCC3)c(Cl)c1,0.3%,-28.6%,-48.1%[10 µM],11.2µM*,-1.0%
Nc1c(C(=O)Nc2ccc(S(=O)(=O)N3CCCC3)cc2)sc2nc3cc4c(cc3cc12)CCC4,4.2%,3.4%,-20.6%[10 µM],14.1µM*,-3.8%
COc1ccc(CN(C)CC(=O)Nc2ccccc2-c2ccccc2)c(OC)c1,0.0%,-56.3%,10.0%[10 µM],20µM*,10.4%
CCCc1cc(C(=O)Nc2ccccc2SC)no1,11.2%,-13.9%[46.1 µM],2.9%,-13.2%,39.8µM*
COc1ccc(C2/C=C\CN(C(=O)C3CCCC3)CC(=O)N2Cc2ccc(F)cc2)cc1 (configuration not stated),-12.8%,-22.4%,-8.3%[10 µM],15.6%[9.22 µM],14.1µM*
CCOC(=O)c1c(C)n(-c2ccc(C)cc2)c2c(CC(C)=O)c(Br)c(OC)c(O)c12,-0.9%,10µM*,-45.9%,-2.8%,-1.8%
O=C(CSc1n[nH]c(-c2ccncc2)n1)Nc1ccc(Br)cc1,5.8%,nt,nt,nt,20µM*
FC(F)(F)c1cc(-c2ccco2)nc(-n2cnc3ccccc32)n1,6.1%,1.2%[46.1 µM],-6.7%,7.1%,-2.4%
O=C(O)c1cccc(N2C(=O)/C(=C/c3ccc([N+](=O)[O-])cc3)C=C2c2ccccc2)c1,?,5.01µM*,?,-13.7%,6.3%
O=C1/C(=C/c2ccco2)Oc2c1ccc(O)c2CN1CCCCC1,8.7%,-33.4%,nt,-24.1%,-5.2%
CCOc1ccccc1CNC(=O)c1ccc2c(c1)nc1n2CCCCC1,-6.1%,nt,nt,nt,nt
C[C@@]12CCC(=O)C=C1CC[C@H]1[C@@H]2[C@@H](O)C[C@]2(C)[C@@H]1CC[C@@]2(O)C(=O)COC(=O)C1CCCC1,nt,nt,-16.2%[10 µM],nt,nt
O=C(Nc1ccc(Cl)cc1)/C(=C/c1ccc([N+](=O)[O-])cc1)c1nc2ccccc2s1,nt,-45.8%,-196.8%,7.08µM*,14.6%
CN1CCN(c2ccc(-c3cc(O)c4ncccc4c3)cc2)CC1,nt,nt,nt,nt,-6.5%
CCn1cc(/C=C/c2cc[n+](C)cc2)c2ccccc21,1.2%,nt,nt,nt,3.16µM*
COC(=O)C1=C(C(=O)OC)[C@@H]2N(C)c3ccccc3[C@@]23C[C@@H](C(=O)OC)N(S(=O)(=O)c2ccc(C)cc2)C3=N1,nt,nt,-3.1%[10 µM],nt,nt
CCCCC/C=C\C[C@H](O)/C=C\c1cccc(C[C@H](O)CCCCO)n1,nt,nt,9.2%[1.9 µM],nt,nt
Cc1cccn2c(=O)c3cc(C(=O)NC4CCCCC4)c(=N)n(CCN4CCOCC4)c3nc12,0.0%,-20.0%,-1.7%[10 µM],5.5%[9.22 µM],15.8µM*
CC[n+]1c(/C=C/c2c[nH]c3ccccc23)ccc2cc(C)ccc21,-3.8%,12.6µM*,-136.7%,8.91µM*,-5.7%
COc1cccc(CNC(=O)CSc2c3c(nc4ccc(Cl)cc24)CCCC3)c1OC,-6.6%,nt,nt,nt,nt
Nc1c(C(=O)Nc2ccc(S(=O)(=O)N3CCCC3)cc2)sc2nc3ccc(OC(F)(F)F)cc3cc12,5.2%,?,-6.4%[10 µM],?,-4.0%
SMILES,mIDH1 inhibitor,NPSR antag,HTT ATP protect,HTT aggregate,A-T KAP1 phos
CC#CCN1c2ccccc2[C@]23C[C@@H](C(=O)OC)N(S(=O)(=O)c4ccc(C#N)cc4)C2=NC(C(=O)OC)=C(C(=O)OC)[C@H]13,nt,nt,-21.4%[10 µM],nt,nt
Cc1ccccc1OCC(=O)Nc1ccc(S(=O)(=O)N(Cc2ccccc2)c2ccccc2)cc1,2.3%,nt,nt,nt,nt
CCC(=O)N1CCc2cc(S(=O)(=O)Nc3ccc4c(c3)OCCO4)ccc21,3.3%,-14.6%[46.1 µM],25.8%,7.94µM*,1.4%
COc1cc2oc(=O)cc(-c3ccc(-c4sccc4C=O)cc3)c2c(OC)c1OC,nt,nt,-37.5%,nt,nt
Cn1nc(C(F)(F)F)c(C#N)c1N1CCN(c2ccc(F)cc2)CC1,5.2%,-11.4%[46.1 µM],27.8%,11.2µM*,2.6%
CCO[C@H]1OC(C(=O)N2CCN(C)CC2)=C[C@@H](c2csc3ccccc23)[C@@H]1CCCO,13.3%,16.6%,7.2%[10 µM],5.6%[9.22 µM],20µM*
CCC(C)C(=O)N1c2ccccc2C(=C2SC(C(=O)OC)=C(C(=O)OC)S2)C(=S)C1(C)C (configuration not stated),7.8%,10µM*,15.8%[10 µM],4.7%,-24.8%

# High-throughput results deposited in PubChem by National Center for Advancing Translational Sciences (NCATS).
